These results are taken from PubChem BioAssay (NCATS).

One assay deals with CRL-7250. The assay can be described thus: Cytotoxic Profiling of Annotated Libraries Using Quantitative High-Throughput Screening (AID 1296008). Further: potency means the concentration at half of the fitted maximal effect. On max response: on the % scale 0 is the no-effect control and ±100 the full control effect. The note with it: Five cell lines viability, CellTiter-Glo ATP luminescence, 48-72 h; max response: active compounds read low. The method in brief: (§1)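 Cytotoxicity was measured as CellTiter-Glo ATP luminescence, read after 10 min at room temperature. Compound treatment of the cells lasted 48 or 72 hr at 37 degrees Celsius in a qHTS format.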
For orientation: Cellular ATP, detected with luciferase, serves as a proxy for viable cell number.

A further assay concerns HEK293. The description is as above. The note with it: Five cell lines viability, CellTiter-Glo ATP luminescence, 48-72 h; max response: active compounds read low. The procedure, abridged:
as §1

Another assay relates to HaCat. The assay is described as above. The note with it: Five cell lines viability, CellTiter-Glo ATP luminescence, 48-72 h; max response: active compounds read low. The procedure, abridged:
as §1

The next assay has as its system KB-3-1. The assay is described as above. As to conditions: Five cell lines viability, CellTiter-Glo ATP luminescence, 48-72 h; max response: active compounds read low. The method in brief: as §1
A further assay has as its system NIH3T3. Described as above. As to conditions: Five cell lines viability, CellTiter-Glo ATP luminescence, 48-72 h; max response: active compounds read low. The procedure, abridged: as §1
The next assay concerns MCC-26. The assay can be described thus: qHTS assay to identify novel small-molecules to repurpose for Merkel cell carcinoma treatment (AID 1296009). Further: potency means the concentration at half of the fitted maximal effect. As to conditions: MCC and control cell lines, CellTiter-Glo viability, 72 h; series mostly up to 46 µM. The procedure, abridged: (§2)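 Cell viability measured by CellTiter-Glo following 72 hr compound treatment at 37 degree celsius, with NPC and MIPE libraries tested in 8- and 11-point concentration series.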
(In general: Quantitative high-throughput screening tests each substance at several concentrations.)

The next assay relates to MCC-13. The description is as above. As to conditions: MCC and control cell lines, CellTiter-Glo viability, 72 h; series mostly up to 46 µM. The method in brief:
as §2

The subject of a further assay is W2. The assay can be described thus: qHTS profiling for inhibitors of Plasmodium falciparum proliferation (AID 504749).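 Further: 0% = DMSO vehicle and full inhibition = artemisinin control.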 As to conditions: P. falciparum in erythrocytes, SYBR Green DNA, 72 h; series mostly up to 28.7 µM. The method in brief:
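In a 72 h erythrocytic culture (37 C, humidified, 5% CO2) at 2.5% hematocrit and 0.3% starting parasitemia, compounds were tested; SYBR Green I in detergent lysis buffer stained parasite DNA overnight.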

Several values for one entry are separate records, joined by “and”; a condition that tells them apart may be missing. Equal values may be shown once. Results filed as inconclusive are left out. Unmarked numbers belong to inactive results. Activity calls are given as the source filed them. The call rests on the fitted dose curve; in most records, active means well fitted inhibition curve with a large enough effect; inconclusive means small, poorly fitted or top-dose-only effect; inactive means flat fitted curve, though single readings scatter.
Further: nearly all actives have a fitted effect of over 60% in size.

As for `Cc1nc(Nc2n[nH]c3c2CN(C(=O)N[C@H](CN(C)C)c2ccccc2)C3(C)C)c2sccc2n1`, the Potency in the assay on CRL-7250 is 1.18 µM (active) and 130 nM (active); in the assay on HEK293, 20.9 nM (active) and 10.3 nM (active); in the assay with HaCat, 7.43 µM (active); with KB-3-1, 2.35 µM (active) and 2.06 µM (active); in the assay on NIH3T3, 1.16 µM (active); in the assay on MCC-26 it was 14.8 µM (active).

With `Cc1cccc(C=NNc2cc(N3CCOCC3)nc(OCCc3ccccn3)n2)c1`, the max response in the assay with CRL-7250 is -4.72%; in the assay with HaCat, -6.14%. The Potency with HEK293 was 5.9 µM (active). In addition, the Potency result in the assay with MCC-13 and in the assay with MCC-26 was “inactive” in each case.

As for `CC(C)c1cc(-c2n[nH]c(=O)n2-c2ccc3c(ccn3C)c2)c(O)cc1O`, the Potency with CRL-7250 is 148 nM (active) and 103 nM (active); in the assay with HEK293 it was 46.9 nM (active) and 41.1 nM (active); in the assay with HaCat, 0.0651 µM (active); in the assay on NIH3T3, 105 nM (active) and 116 nM (active); in the assay with MCC-13 it was 132 nM (active).

As to `C1=CCOCc2cc(ccc2OCCN2CCCC2)Nc2nccc(n2)-c2cccc(c2)OCC1`, the Potency with CRL-7250 is 8.33 µM (active); in the assay with HEK293 it was 3.32 µM (active); in the assay with HaCat it was 4.69 µM (active); in the assay on KB-3-1 it was 2.96 µM (active); in the assay on NIH3T3 it was 7.43 µM (active); with MCC-26, 9.35 µM (active).

For `COC(=O)[C@]12CCC(C)(C)C[C@@H]1[C@@H]1C(=O)C=C3[C@@]4(C)C=C(C#N)C(=O)C(C)(C)[C@@H]4CC[C@@]3(C)[C@]1(C)CC2`, the Potency in the assay with CRL-7250 is 4.69 µM (active); in the assay with HEK293, 2.96 µM (active); with HaCat, 4.18 µM (active); with KB-3-1 it was 1.18 µM (active). Also, the Potency result in the assay on MCC-26 was “inactive”.

Consider `Nc1ccccc1NC(=O)c1ccc(CNc2nccc(-c3cccnc3)n2)cc1`, for which the Potency in the assay with CRL-7250 is 4.18 µM (active) and 5.17 µM (active); in the assay on HEK293 it was 1.64 µM (active); in the assay with HaCat, 3.72 µM (active); in the assay with KB-3-1, 1.87 µM (active) and 2.06 µM (active); with MCC-13 it was 5260 nM (active).

As for `COc1cc2c(Oc3ccc(-c4cnc(Nc5ccc(F)cc5)n(C)c4=O)cc3F)ccnc2cc1OCCCN1CCOCC1`, the Potency in the assay on CRL-7250 is 13.2 µM (active); in the assay on HEK293 it was 4.69 µM (active); in the assay with HaCat it was 23.5 µM (active); in the assay on KB-3-1, 9.35 µM (active); with NIH3T3 it was 526 nM (active) and 5.8 µM (active); in the assay on MCC-26, 7.43 µM (active).

For `CC=CC1=C(C(=O)O)N2C(=O)[C@H](NC(=O)[C@H](N)c3ccc(O)cc3)[C@@H]2SC1`, the Potency result in the assay on W2, with MCC-13 and in the assay with MCC-26 was “inactive” each time. Besides, the max response is 1.71% with CRL-7250; -2.68% in the assay with HEK293; -17% in the assay with HaCat; 1.31% with KB-3-1; 1.07% in the assay on NIH3T3.

For `Cc1ccc(-c2ncn(-c3ccc(Nc4nccc(-c5cccc(N6CCOCC6)c5)n4)cc3)n2)cn1`, the Potency with CRL-7250 is 0.118 µM (active); in the assay with HEK293 it was 0.332 µM (active); in the assay on HaCat, 0.418 µM (active); in the assay on KB-3-1, 0.209 µM (active); in the assay on MCC-13, 526 nM (active); with MCC-26, 0.264 µM (active).

As to `CC1(C)O[C@@H]2C[C@@H]3[C@H]4C[C@@H](F)C5=CC(=O)C=C[C@]5(C)[C@@]4(F)[C@@H](O)C[C@]3(C)[C@]2(C(=O)CO)O1`, the Potency entry in the assay with W2, with MCC-13 and in the assay with MCC-26 was “inactive” in each case. Moreover, the max response in the assay with CRL-7250 is -20%; in the assay on HEK293, -3.12%; in the assay on HaCat, -6.44%; in the assay on NIH3T3, -12.4%. Also, the compound was classed as inactive with KB-3-1.

Turning to `CN1c2cc(O)c(N=NC(N)=O)cc2CC1S(=O)(=O)O` (stereo not given), the Potency result in the assay on W2 and in the assay with MCC-13 was “inactive” throughout. The compound was called inactive in the assay on CRL-7250, in the assay with KB-3-1 and in the assay with NIH3T3. Besides, the max response in the assay on HEK293 is 2.9%; in the assay with HaCat, -1.08%.

Turning to `CN[C@H]1CCc2cc(OC)c(OC)c(OC)c2-c2ccc(OC)c(=O)cc21`, the Potency with CRL-7250 was 0.0148 µM (active); with HEK293, 0.0015 µM (active); in the assay on KB-3-1 it was 3.7 nM (active) and 46.1 nM (active); in the assay on MCC-13 it was 20.9 nM (active). In addition, the max response in the assay on HaCat is -10.1%.

In the case of `COc1cc2c(cc1-c1c(C)noc1C)ncc1[nH]c(=O)n([C@H](C)c3ccccn3)c12`, the Potency in the assay with CRL-7250 was 3.26 µM (active); in the assay with HEK293 it was 5.26 µM (active) and 4.11 µM (active); in the assay with KB-3-1, 16.6 µM (active); in the assay on NIH3T3 it was 20.9 µM (active); in the assay on MCC-26, 23.5 µM (active). Further, the max response in the assay with HaCat was -12.8%.

Take `CN1CCN(Cc2ccc(NC(=O)Nc3ccc(Oc4cc(NC(=O)C5CC5)ncn4)cc3)cc2C(F)(F)F)CC1`: the Potency in the assay with CRL-7250 was 418 nM (active) and 1.3 µM (active); in the assay on HEK293, 0.184 µM (active); with HaCat it was 743 nM (active) and 920 nM (active); with KB-3-1 it was 132 nM (active) and 206 nM (active); with NIH3T3, 0.59 µM (active); with MCC-13, 2350 nM (active). For the same compound, in the assay on MCC-26, the Potency is 1.18 µM (active).
